# Source: the supplement of paper PMC12340641
# Structures can show the parent of a compound that is named as a salt.
# Experiments:
# [1] = biological target: IKZF1 (dCK*-IKZF1 fusion in HEK293FT) (UniProt Q13422); experiment: inhibition of IKZF1 HTRF signal (DMSO = 0%, pomalidomide 10 uM = 100%); higher = lower IKZF1 protein level; details: compound concentration: 5 uM, overnight (~20 h)
# How it was run: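 After overnight treatment at 37 °C with 5 μM compound in single wells, HEK293FT cells (2000/well, 384-well) stably expressing an IKZF1 fusion were lysed for 30 min at room temperature. A commercial HTRF total-IKZF1 antibody kit was incubated with the lysate overnight, and the time-resolved FRET ratio at 665/620 nm was corrected for background. Data are given as percent inhibition of IKZF1 signal relative, on each plate, to vehicle and a reference degrader, set at 0% and 100% respectively.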
# HEK293FT dCK*-only = experiment: relative growth in counter assay (no AraC = 100%, AraC + DMSO = 0%); higher = more growth rescue independent of IKZF1; details: compound concentration: 5 uM; AraC concentration: 0.3 uM; overnight pretreatment + 4 days AraC
# How it was run: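 Counter assay in HEK293FT cells expressing dCK* alone (300/well, 384-well). Cells received 5 μM compound 2 h after seeding, then after overnight at 37 °C a nucleoside suicide substrate at 0.3 μM plus medium for 4 days. On day 5, Hoechst 33342-stained nuclei were counted by imaging. Relative growth was normalised per plate to wells without suicide substrate (100%) and substrate plus vehicle (0%).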
# HEK293FT dCK*-IKZF1 = experiment: relative growth recovery (pomalidomide 10 uM = 100%, DMSO = 0%); higher = more growth rescue (IKZF1 fusion degradation); details: compound concentration: 5 uM; AraC concentration: 0.3 uM; overnight pretreatment + 4 days AraC
# How it was run: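 Means of duplicates from different days are given for growth recovery, normalised per plate against a reference degrader and vehicle. The reference degrader set the 100% level and vehicle the 0% level. HEK293FT cells stably expressing a deoxycytidine kinase–IKZF1 fusion (300/well, 384-well) received 5 μM compound 2 h after seeding and, after overnight at 37 °C, 0.3 μM of a nucleoside suicide substrate plus medium for 4 days. Nuclei stained with Hoechst 33342 were then counted by whole-well imaging on day 5.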
# Chain of IKZF1 (dCK*-IKZF1 fusion in HEK293FT) (Q13422 whole entry, looked up, the tested form may be a part): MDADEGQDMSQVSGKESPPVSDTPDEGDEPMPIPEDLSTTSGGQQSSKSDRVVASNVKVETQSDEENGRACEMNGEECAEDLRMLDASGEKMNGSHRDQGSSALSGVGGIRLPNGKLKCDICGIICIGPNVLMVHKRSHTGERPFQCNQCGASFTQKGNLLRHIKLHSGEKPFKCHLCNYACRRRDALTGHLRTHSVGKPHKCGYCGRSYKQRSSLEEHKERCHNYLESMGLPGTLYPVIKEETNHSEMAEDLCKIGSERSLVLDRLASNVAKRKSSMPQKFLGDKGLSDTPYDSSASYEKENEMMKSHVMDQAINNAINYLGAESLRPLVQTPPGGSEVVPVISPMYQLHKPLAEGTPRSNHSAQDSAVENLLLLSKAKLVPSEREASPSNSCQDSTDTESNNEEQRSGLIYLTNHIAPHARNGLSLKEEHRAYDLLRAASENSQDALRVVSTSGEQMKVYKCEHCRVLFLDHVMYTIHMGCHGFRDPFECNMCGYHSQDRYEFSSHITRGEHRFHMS
Compound,inhibition of IKZF1 HTRF signal [1],relative growth in counter assay (HEK293FT dCK*-only),relative growth recovery (HEK293FT dCK*-IKZF1)
O=C(Nc1ccc2[nH]ccc2c1)c1ccccc1,-24.8%,-3.62%,-0.01%
CCN(CC)CCCC(C)Nc1ccnc2cc(Cl)ccc12 (configuration not stated),-24.3%,-29.9%,-9.51%
CC1CC(OC(=O)C(O)c2ccccc2)CC(C)(C)C1 (configuration not stated),-11.2%,0.99%,-2.85%
Clc1ccc(COC(Cn2ccnc2)c2ccc(Cl)cc2Cl)cc1 (configuration not stated) [Econazole Nitrate],-40.1%,3.6%,4.02%
CC(NCCC(c1ccccc1)c1ccccc1)c1ccccc1 (configuration not stated) [fendiline],-38%,-1.99%,2.01%
O=C(OC)C1=C(C)NC(C)=C(C(OCCCN3CCC(C4=CC=CC=C4)(C5=CC=CC=C5)CC3)=O)[C@@H]1[C@]2=CC=CC([N+]([O-])=O)=C2 [dexniguldipine],-24.7%,-15.1%,-5.83%
Cc1cc(C)nc(NS(=O)(=O)c2ccc(N)cc2)n1,-24.1%,2.2%,-1.69%
O=C(/C=C/c1ccc(O)c(O)c1)OCCc1ccccc1 [caffeic-acid-phenethyl-ester],-31.4%,-29%,-7.03%
COc1cc(/C=C/C(=O)CC(=O)/C=C/c2ccc(O)c(OC)c2)ccc1O [Curcumin],-0.83%,-25.9%,-6.48%
C=CC(=O)c1ccc2ccccc2c1 [JAK3-inhibitor-V],-28.5%,-15.1%,0.695%
COc1ccc2nc3cc(Cl)ccc3c(Nc3cc(CN4CCCC4)c(O)c(CN4CCCC4)c3)c2n1,-32.1%,-29.1%,-10.1%
CN(Cc1cnc2nc(N)nc(N)c2n1)c1ccc(C(=O)N[C@@H](CCC(=O)O)C(=O)O)cc1,-18.9%,-31.2%,-10.1%
CC(C)(C#N)c1ccc(N2C(=O)OCc3cnc4ccc(-c5cnc6ccccc6c5)cc4c32)cc1,17.1%,3.56%,-2.14%
Cc1cc(Nc2ncc(Cl)c(Nc3ccccc3S(=O)(=O)C(C)C)n2)c(OC(C)C)cc1C1CCN(CCOCCOCCNC(=O)CNc2cccc3c2C(=O)N(C2CCC(=O)NC2=O)C3=O)CC1 (configuration not stated),66.9%,9.17%,62.7%
COCCN(C(=O)c1cc(OC)c(OC)c(OC)c1)c1nc(-c2ccccc2)cs1 [eact],-41.3%,-0.03%,-1.76%
Nc1ccc2cc3ccc(N)cc3nc2c1,62.9%,-35.1%,-15%
Cc1cccc(C)c1NC(=O)CN1CCN(CCCC(c2ccc(F)cc2)c2ccc(F)cc2)CC1 [lidoflazine],-30.1%,35.6%,36.1%
C=CC(=O)Nc1cccc(Oc2nc(Nc3ccc(N4CCN(C)CC4)cc3)ncc2Cl)c1,23.4%,-29.5%,-9.69%
NS(=O)(=O)c1cc2c(cc1Cl)NC(C(Cl)Cl)NS2(=O)=O (configuration not stated),19.3%,-3.14%,-3.58%
COc1ccc(-c2nc3cc(C4=NNC(=O)CC4C)ccc3[nH]2)cc1 (configuration not stated) [Pimobendan (Vetmedin)],-8.62%,-0.97%,-0.495%

Compound,inhibition of IKZF1 HTRF signal [1],relative growth in counter assay (HEK293FT dCK*-only),relative growth recovery (HEK293FT dCK*-IKZF1)
CC[C@@]1(O)C(=O)OCc2c1cc1n(c2=O)Cc2cc3c(CN(C)C)c(O)ccc3nc2-1 [Topotecan HCl],54.2%,-34.6%,-13.3%
COC(=O)Nc1ccc(-c2nc(N3CCOCC3)c3cnn(C4CCN(C(=O)OC)CC4)c3n2)cc1,8.25%,-9.33%,-2.33%
CO[C@H]1CC(O[C@@H]2/C(C)=C/C[C@@H]3C[C@@H](C[C@]4(CC[C@H](C)[C@@H](C5CCCCC5)O4)O3)OC(=O)[C@@H]3C=C(C)/C(=N/O)[C@H]4OC/C(=C\C=C\[C@@H]2C)[C@]43O)O[C@@H](C)C1O (some centres not stated),-24.5%,10.4%,-2.14%
CC(C)(C)CC(C)(C)c1ccc(O)c(Cc2ccc(Cl)cc2Cl)c1,115%,-6.45%,-7.76%
CCN(CC)CCCC(C)Nc1c2ccc(Cl)cc2nc2ccc(OC)cc12 (configuration not stated),57.3%,-34.1%,-13.4%
CCCSc1ccc2[nH]c(NC(=O)OC)nc2c1 [Albendazole],3.53%,6.7%,-0.675%
Cc1ncsc1-c1ccc(CNC(=O)[C@@H]2C[C@@H](O)CN2C(=O)[C@@H](NC(=O)COCCCCOc2ccc(-c3ccc(N4C(=S)N(c5ccc(C#N)c(C(F)(F)F)c5)C(=O)C4(C)C)cc3)cc2)C(C)(C)C)cc1,21.2%,72.3%,55.3%
CN(Cc1cnc2nc(N)nc(N)c2n1)c1ccc(C(=O)NC(CCC(=O)O)C(=O)O)cc1 (configuration not stated) [Methotrexate],-46%,-30.3%,-9.97%
CC1=C(C(=O)OC(C)C)C(c2cccc([N+](=O)[O-])c2)C(C(=O)OC2CN(C(c3ccccc3)c3ccccc3)C2)=C(N)N1 (configuration not stated) [Azelnidipine],10.4%,12.8%,0.07%
CC[N+](CC)(CC)CC(=O)Nc1c(C)cccc1C,-32.9%,-2.01%,-0.165%
Fc1ccc(CNc2ncnc3ccc(F)cc23)cc1 [spautin-1],8.67%,-2.11%,5.96%
COC1=C(OC)C(=O)C(CCCCCCCCCCO)=C(C)C1=O,41.8%,-5.9%,-2.21%
Cc1nc(Nc2ncc(C(=O)Nc3c(C)cccc3Cl)s2)cc(N2CCN(CCO)CC2)n1 [Dasatinib],-54.9%,-29%,-7.9%
CN(C)C(=O)C(CCN1CCC(O)(c2ccc(Cl)cc2)CC1)(c1ccccc1)c1ccccc1,-14.4%,0.63%,-0.755%
CO[C@@H]1[C@@H](OC2O[C@H](C)[C@@H](O[C@H]3C[C@@](C)(O)[C@@H](O)[C@H](C)O3)[C@H](N(C)C)[C@H]2O)[C@@H](CC=O)C[C@@H](C)[C@@H](O[C@H]2CC[C@H](N(C)C)[C@@H](C)O2)/C=C/C=C/C[C@@H](C)OC(=O)C[C@H]1O (some centres not stated),-29.9%,-5.7%,2.43%
COc1cccc2c1C(=O)c1c(O)c3c(c(O)c1C2=O)C[C@@](O)(/C(CO)=N/NC(=O)CCCCCN1C(=O)C=CC1=O)C[C@@H]3O[C@H]1C[C@H](N)[C@H](O)[C@H](C)O1 [Aldoxorubicin],-9%,-35.5%,-14%
CCN(CC)C(=S)SSC(=S)N(CC)CC,-34.2%,-35.6%,-12.6%
CC[C@H](C)[C@H]1O[C@]2(CC[C@@H]1C)C[C@@H]1C[C@@H](C/C=C(\C)[C@@H](O[C@H]3C[C@H](OC)[C@@H](O[C@H]4C[C@H](OC)[C@@H](O)[C@H](C)O4)[C@H](C)O3)[C@@H](C)/C=C/C=C3\CO[C@@H]4[C@H](O)C(C)=CC(C(=O)O1)[C@]34O)O2 (some centres not stated) [Ivermectin],-28.1%,-2.12%,0.635%
O=C(Nc1ccc(S(=O)(=O)C(F)(F)F)cc1)C1=CCN(c2ncccc2C(F)(F)F)CC1,-40.9%,62.2%,53.1%
c1ccc(C2(c3ccccc3)CC2=C2NCCN2)cc1 [cibenzoline],-50%,0.23%,-0.4%

Compound,inhibition of IKZF1 HTRF signal [1],relative growth in counter assay (HEK293FT dCK*-only),relative growth recovery (HEK293FT dCK*-IKZF1)
Clc1ccc(C(Cn2ccnc2)OCc2ccc(Sc3ccccc3)cc2)c(Cl)c1 (configuration not stated) [Fenticonazole nitrate],-51.2%,-4.73%,0.87%
CC(C)CCN1c2nc(Nc3cc(F)c(O)c(F)c3)ncc2N(C)C(=O)C1C (configuration not stated),-50.7%,-32.3%,-11.3%
O=C1OCCN1/N=C/c1ccc([N+](=O)[O-])o1,-32.5%,-3.23%,-3.37%
COc1cc2ncnc(Nc3ccc(F)c(Cl)c3)c2cc1OCCCCCOCCOCCC(=O)N[C@H](C(=O)N1C[C@H](O)C[C@H]1C(=O)NCc1ccc(-c2scnc2C)cc1)C(C)(C)C [Gefitinib-based PROTAC 3],15.5%,41.4%,55.5%
CCCCC(CC)COc1ccc(-c2nc(-c3ccc(OC)cc3)nc(-c3ccc(OCC(CC)CCCC)cc3O)n2)c(O)c1 (configuration not stated),-35.1%,12.9%,1.75%
Nc1ncc(Cc2ccc(Br)cc2)s1,-28.6%,-1.27%,-1.02%
C=C1C(=O)O[C@@H]2[C@H]3O[C@]3(C)CC/C=C(\C)CC[C@@H]12 [parthenolide-(alternate-stereo)],-27.7%,-34.4%,-12.4%
C1CCC(N/C(=N/C23CC4CC(CC(C4)C2)C3)N2CCOCC2)CC1,-35.4%,13%,1.62%
COC(=O)C1=C(C)NC(C)=C(C(=O)OC(C)C)C1c1cccc2nonc12 (configuration not stated) [isradipine],-28.6%,-4.67%,1.6%
CC1=C(/C=C/C(C)=C/C=C/C(C)=C/C(=O)Nc2ccc(O)cc2)C(C)(C)CCC1 [Fenretinide],-30.4%,-13.7%,-1.99%
CC(C)(N)c1nc(-c2ccc(OC(F)(F)F)cc2)c[nH]1,-29.8%,5.76%,-3.6%
COc1cc2c(cc1OC)[C@@H]1Cc3ccc(OC)c(OC)c3CN1CC2 [Rotundine],14.2%,-31.5%,-10.7%
Cc1cc(C)c(C2=NOC3C4CCC(C4)C23)c(C)c1 (configuration not stated),-34%,1.92%,-0.34%
O=C(NCCO[N+](=O)[O-])c1cccnc1,-26.3%,-5.9%,-1.74%
CC(C)(C)c1ccc(/C=C/C(=O)Nc2ccc3c(c2)OCCO3)cc1,-32%,-1.73%,0.45%
O=C(O)c1ccccc1-c1c2cc(I)c(=O)c(I)c-2oc2c(I)c(O)c(I)cc12,23.2%,-0.87%,-1.36%
O=C(CSc1nnc2c(n1)[nH]c1ccccc12)Nc1ccc(Cl)cn1,4.2%,-5.82%,1.11%
CCC(=O)O[C@@H]1CC(=O)O[C@H](C)C/C=C/C=C/[C@H](OC(C)=O)[C@H](C)C[C@H](CC=O)[C@H](O[C@@H]2O[C@H](C)[C@@H](O[C@H]3C[C@@](C)(OC(C)=O)[C@@H](OC(=O)CC)[C@H](C)O3)[C@H](N(C)C)[C@H]2O)[C@H]1OC [Midecamycin Acetate],-24.1%,2.69%,0.995%
COc1ccc2c(C)nc(Nc3nc(C)c(C)c(O)n3)nc2c1 [madrasin],-28.1%,6.01%,0.18%
